# About 2,000 (0.91%) of roughly 220,000 compounds were called active. Not shown: some 2% with an inconclusive outcome. A selection follows. Potency and affinity values are given separately. Unmarked numbers belong to inactive results. No stated cut-off is given here; in the data, inconclusive means inhibition above about 80% without an active follow-up result; inactive means below that; test concentration not stated here.
# Assay: M. tuberculosis H37Rv growth inhibitors, H37Rv strain (AID 1626);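 further: bacteria incubated seven days before Alamar blue readout; 0% = bacteria only wells and 100% = bacteria with antibiotic wells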
# Details: stronger effect = higher value, concentration not given here
row,SMILES,inhibition
1,COc1cccc(CNC(=O)Cn2nc(-c3ccc(Cl)cc3)ccc2=O)c1,4.51%
2,CCOC(=O)C(C)Sc1nc(=O)n2cc(C)ccc2n1 (stereo not given),3.92%
3,Cc1ccc([N+](=O)[O-])cc1NCC(=O)NN,-8.54%
4,c1ccc2c(SCc3cn4ccccc4n3)nncc2c1,-2.83%
5,N=C(N)SCc1nc2ccccn2c1Br,-11.2%
6,CC(C)c1ccc2c(c1)C(c1cccs1)=NNC(c1ccncc1)=N2,0.38%
7,COc1ccc(-c2nnc3ccc(SC(C(C)=O)C(C)=O)nn23)cc1OC,2.29%
8,COc1ccc(NC(C)=O)cc1C#N,0.78%
9,O=C1OC2(CCCCC2)OC(=O)C1=CNc1ccc2c(c1)OCO2,55.9%
10,NS(=O)(=O)c1ccc(NC=C2C(=O)OC3(CCCCC3)OC2=O)cc1,4.66%
11,COCCCNC(=O)Cn1cc(C(C)=O)c2ccccc21,-10.3%
12,CC1CCCC(NC(=O)COC(=O)[C@@H](NC(=O)c2ccco2)C(C)C)C1C (stereo not given in full),-2.77%
13,CC(C)(C)c1ccc(C(=O)Nc2ccc(F)cc2)s1,12.9%
14,CCc1cc2cc(C(=O)Nc3ccccc3F)sc2s1,0.32%
15,Cc1ccc(NC(=O)c2cccs2)cc1,-1.3%
16,CCc1cc2cc(C(=O)N3CCN(c4ccccc4)CC3)sc2s1,2.92%
17,Cc1cc(C(F)(F)F)nc(SCc2ccc(C(=O)O)o2)n1,-10.7%
18,COc1ccc(Cn2c(=S)[nH]c3ccsc3c2=O)cc1,-1.7%
19,O=c1[nH]cc(COCC(F)(F)C(F)(F)C(F)(F)F)c(=O)[nH]1,5.87%
20,Cc1ccc(S(=O)(=O)N2CCC(C(=O)NNC(=O)c3ccccc3)CC2)cc1,0.71%
21,C/C(=N\NC(=O)c1cc(-c2ccncc2)nc2ccccc12)c1ccc(OC(F)F)cc1,0.28%
22,C#CCNC(=O)C1=C[C@H](c2ccc3c(c2)OCO3)C[C@H](OCCCCO)O1,-6.12%
23,CCc1cccc(C)c1NC(=O)COC(=O)c1c2c(nc3ccccc13)/C(=C\c1cccs1)CCC2,1.95%
24,CCCCNC(=O)COC(=O)c1c2c(nc3ccccc13)/C(=C/c1cccs1)CC2,36.5%

row,SMILES,inhibition
1,CC(C)CNC(=O)COC(=O)c1c2c(nc3ccccc13)/C(=C/c1cccs1)CC2,32.2%
2,COc1ccc(NC(=O)COC(=O)c2c3c(nc4ccccc24)CCCC3)cc1,-13.1%
3,COc1ccc(-c2[nH]ncc2CN2CCC(N3CCSCC3)CC2)cc1F,-4.08%
4,CCOC(=O)C(/C=C(\C#N)C(=O)OCC)=C(/N)N1CCN(c2ccccc2)CC1,-0.44%
5,CCOC(=O)C(/C=C(\C#N)C(=O)OCC)=C(/N)N1CCN(c2ccc(OC)cc2)CC1,6.53%
6,COc1ccc(C(=O)Nc2ccc(Cl)cn2)cc1Cl,12.4%
7,COC(=O)c1cc(NC(=O)CSc2nc(C)cc(=O)[nH]2)cc(C(=O)OC)c1,-18.1%
8,CC(=O)Nc1ccc(N/C(N)=N/c2nc(C)cc(C)n2)cc1,4.6%
9,Cc1ccc(N/C(N)=N/c2nc(C)cc(C)n2)cc1,-3.3%
10,Cn1ccnc1Sc1ccc(/C=N/NC(=O)c2ccccc2[N+](=O)[O-])cc1[N+](=O)[O-],-13.1%
11,NC(=O)CSc1nnc(COc2ccccc2)n1CCc1ccccc1,-4.55%
12,Cc1ccc(CNC(=O)C23CN(Cc4ccccc4)CC2C(c2ccc([N+](=O)[O-])cc2)=NO3)cc1 (stereo not given),7.16%
13,CCc1c(C)c(C#N)c2nc3ccccc3n2c1N(C)C,-1.31%
14,CCCCCc1c(C)c(C#N)c2nc3ccccc3n2c1-n1ccnc1C,-1.65%
15,Cc1c(Cc2ccccc2)c(NCCN(C)C)n2c(nc3ccccc32)c1C#N,-1.57%
16,Cc1cc(NCCCO)n2c(nc3ccccc32)c1C#N,1.01%
17,COC(=O)c1cc(C(=O)OC)cc(N2C(=O)CN=C2Nc2nc(C)cc(C)n2)c1,-5.98%
18,Cc1cc(C)c(NC(=O)c2c[nH]c(=S)n2-c2ccc(F)cc2)c(C)c1,-1.12%
19,COc1ccc(-c2nc(C#N)c(NCCN(C)C)o2)cc1,-2.85%
20,COc1cccc(-c2csc(N3CCN(C(=O)Nc4ccc(Cl)cc4)CC3)n2)c1,80%
21,COc1cccc(-c2csc(N3CCN(C(=O)Nc4ccccc4OC)CC3)n2)c1,0.17%
22,COc1cccc(-c2csc(N3CCN(C(=O)Nc4ccc(F)cc4)CC3)n2)c1,20.3%
23,COc1cccc(NC(=O)N2CCN(c3nc(-c4cccc(OC)c4)cs3)CC2)c1,79.8%
24,CCOP(=O)(OCC)C1(O)C(=O)Nc2ccc(Br)cc21 (stereo not given),0.14%

row,SMILES,inhibition
1,CCC1(C)Cc2c(sc3nnn(CC(=O)Nc4ccccc4)c(=O)c23)CO1 (stereo not given),-3.81%
2,CCOc1ccc(NC(=O)C(CC(=O)O)Cc2ccccc2)cc1 (stereo not given),-4.45%
3,O=c1oc2ccccc2cc1-c1ccc(O)cc1,30.4%
4,O=c1oc2ccccc2cc1-c1nc(-c2ccccc2)no1,23.2%
5,COc1ccccc1-c1nc(-c2cccc(C)c2)no1,9.74%
6,O=c1oc2ccccc2cc1-c1ccccc1,-5.07%
7,Cc1ccc(-c2csc(Cc3nc(-c4cc5ccccc5oc4=O)cs3)n2)cc1,-1.52%
8,Cc1cccc(-c2noc(-c3ccoc3C)n2)c1,8.21%
9,COC(=O)c1sc(SC)c(S(=O)(=O)C(C)C)c1N/N=C(\C#N)C(=O)c1ccccc1,-10.6%
10,COc1ccc(Cn2cc3c(-c4ccc(F)cc4)nnc-3c3cc(OC)c(OC)cc32)cc1,64.8%
11,CCOCC(=O)Nc1cc(Cl)ccc1C,-11.6%
12,On1c(-c2ccccc2Cl)nc2ccccc21,12.4%
13,COc1ccc(CNC(=O)CC2C(=O)NCCN2CC(C)(C)C)c(OC)c1 (stereo not given),-2.94%
14,Cc1ccccc1OC(C)C(=O)NCc1cccnc1 (stereo not given),1.38%
15,CCOC(=O)C1=C(CSCC(=O)OC)NC(=O)NC1c1cc(C)ccc1C (stereo not given),0.6%
16,Cc1cc(C)nc(NC(=O)/C=C/c2ccccc2Cl)n1,-5.04%
17,Cc1cc(C)nc(NC(=O)/C=C/c2ccccc2Cl)c1,9.12%
18,O=C(Cn1nc(-c2ccccc2)nc1-c1ccccc1)N1CCOCC1,-4.2%
19,COC(=O)[C@@]1(Cc2ccc(F)cc2)[C@H]2c3cc(C(=O)N(C)C)n(Cc4ccccn4)c3C[C@H]2CN1C(=O)c1ccccc1,8.03%
20,OC(COc1ccc2ccccc2c1)Cn1ccnc1 (stereo not given),51.7%
21,O=C(CSCC(=O)N1CCN(c2ccccc2)CC1)Nc1nc(-c2ccc(Cl)s2)cs1,8.45%
22,CCOC(=O)N1CCN(C(=O)CSCC(=O)Nc2nc(-c3ccc(Cl)s3)cs2)CC1,16.6%
23,CCOc1ccc(OCC(O)CNC2CCN(Cc3ccccc3)CC2)cc1 (stereo not given),1.56%
24,OC(CNC1CCCC1)COc1ccc(-c2ccccc2)cc1 (stereo not given),10.9%

row,SMILES,inhibition
1,O=C(OCc1ccc(C(=O)c2ccccc2)cc1)c1cccc(-c2nnc(-c3ccccc3)o2)c1,20.2%
2,O=c1oc(-c2ccccc2NS(=O)(=O)c2ccc3ccccc3c2)nc2ccccc12,7.84%
3,O=C(c1cc(-c2ccncc2)nc2ccc(Cl)cc12)N1CCN(Cc2ccc3c(c2)OCO3)CC1,0.94%
4,CCOc1ccc(NC(=O)Cn2nnc3c(cnn3-c3ccc(F)cc3)c2=O)cc1,3.8%
5,C/C(Cc1ccccc1)=N/NC(=O)CNC(=O)C(c1ccccc1)c1ccccc1,-1.53%
6,CCc1ccc(C2c3[nH]c4ccccc4c3CCN2C(=O)c2ccc(=O)n(C)n2)cc1 (stereo not given),37.1%
7,CCc1ccc(C2c3[nH]c4ccccc4c3CCN2C(=O)c2cc[n+]([O-])cc2)cc1 (stereo not given),7.89%
8,CCNC(=O)N1CCN(C(=O)NCC)CC1,-2.46%
9,Cc1cc(/C=N/n2cnnc2)c(C)n1-c1ccc(Cl)cc1Cl,12.1%
10,Cc1cc(/C=N/n2cnnc2)c(C)n1-c1ccc(Cl)cc1,8.9%
11,CC(=O)Oc1ccc(C(=O)Nc2cc(NC(=O)c3ccc(OC(C)=O)cc3)cc(C(=O)NC(C)(C)C)c2)cc1,-1.93%
12,CCN1CCC(O)(c2ccccc2)C(C(=O)c2ccccc2)C1 (stereo not given),50.9%
13,CCCCN1CCC(O)(c2ccccc2)C(C(=O)c2ccccc2)C1 (stereo not given),5.96%
14,O=S(=O)(N1CCOCC1)N1CCN(c2ccc(F)cc2)CC1,-7.1%
15,Nc1c(C(=O)OCC(=O)NCc2ccccc2)[nH]c(=O)[nH]c1=O,-4.41%
16,Cc1[nH]c(=O)[nH]c(=O)c1/C=C/C(=O)O,-8.34%
17,CCOc1ccc2nc(SCC(=O)N(C)C)[nH]c2c1,-11.1%
18,CO/N=C(/CS(=O)Cc1ccc(Cl)cc1)c1ccc(Cl)cc1 (stereo not given),1.17%
19,COC(=O)COc1ccc(S(=O)(=O)NCCC2=CCCCC2)cc1,25.1%
20,CCCNS(=O)(=O)c1ccc(OCC(=O)NCCC2=CCCCC2)cc1,13.8%
21,Cc1cccc(C)c1NC(=O)CNC(=O)CCC(=O)c1cccs1,-5.43%
22,Cc1ccc(NC(=O)c2snc3ccc(Cl)cc23)cc1C,6.9%
23,CC(C)c1ccc(NC(=O)c2csnn2)cc1,-0.83%

# From PubChem BioAssay AID1626 (SRMLSC, 2009)
